Test results reported in PubChem BioAssay AID1851 (National Center for Advancing Translational Sciences (NCATS), 2009).
Out of some 16,000 compounds screened, about 5,700 (36%) were called active. Another 24% or so got no clear call; they are omitted. Some of the results follow. Unmarked numbers belong to inactive results. Calls follow the shape of the dose curve; as a rule, active = well fitted curve in the direction sought with a large enough effect; inconclusive = small, poorly fitted or top-dose-only effect, or effect the other way; inactive = no such curve, though single readings can be large or run the other way.

Biological target: Cytochrome P450 1A2 (Homo sapiens) (UniProt P05177)
Sequence (P05177 whole entry, looked up): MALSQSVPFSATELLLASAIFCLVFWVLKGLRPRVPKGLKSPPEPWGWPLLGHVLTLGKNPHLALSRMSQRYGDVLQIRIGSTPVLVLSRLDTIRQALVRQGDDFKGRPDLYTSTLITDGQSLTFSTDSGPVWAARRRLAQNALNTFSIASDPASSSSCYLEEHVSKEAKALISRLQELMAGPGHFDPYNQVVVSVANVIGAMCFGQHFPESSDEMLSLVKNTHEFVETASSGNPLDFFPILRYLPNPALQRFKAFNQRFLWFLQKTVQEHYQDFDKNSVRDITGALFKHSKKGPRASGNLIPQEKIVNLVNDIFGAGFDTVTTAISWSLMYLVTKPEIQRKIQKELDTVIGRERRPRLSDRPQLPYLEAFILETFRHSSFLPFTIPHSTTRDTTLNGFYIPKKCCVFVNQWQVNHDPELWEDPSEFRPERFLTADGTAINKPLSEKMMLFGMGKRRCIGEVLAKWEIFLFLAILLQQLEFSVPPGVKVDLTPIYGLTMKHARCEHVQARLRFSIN
Assay: Cytochrome panel assay with activity outcomes
Conditions: recombinant CYP, pro-luciferin dealkylation, luminescence, p450-cyp1a2; series mostly up to 57.1 µM
% is scaled to controls: 0 for no effect and ±100 for the full control effect.

Question: For O=C1c2ccccc2C(=O)N1CC(=O)N1c2ccccc2CCc2ccccc21, which AC50 is on record?
Answer: Its AC50 is “inactive”.

Question: For COc1ccc(NC(=O)c2cc(-c3ccccc3Cl)no2)cc1, which AC50 is on record?
Answer: The AC50 was 2.24 µM (active).

Question: How did the AC50 turn out when CS(=O)(=O)Nc1cccc(-c2cc(NCc3cccs3)ncn2)c1 was run?
Answer: The AC50 was 6.31 µM (active).

Question: With COC(=O)C(C)(C(=O)OC)c1ccc([N+](=O)[O-])cn1 as the molecule, how does the AC50 read?
Answer: Its AC50 is “inactive”.

Question: Which AC50 does the source give for COc1ccc2c(c1OC)C(=O)OC2[C@H]1c2c(cc3c(c2OC)OCO3)CCN1C (stereo partly specified) here?
Answer: Its AC50 is “inactive”.

Question: Cc1ccc(NC(=S)/C(=C(\[O-])c2ccc(C)c([N+](=O)[O-])c2)[n+]2ccccc2)cc1C was tested. Which AC50 did it give?
Answer: The AC50 was 14.1 µM (active).

Question: With COc1ccc(C(=O)CCN(C)C)c2ccccc12 as the molecule, how does the AC50 read?
Answer: The AC50 was 1.58 µM (active).

Question: With O=c1cc(-c2ccccc2)[nH]c2nc(Cl)ccc12 as the molecule, how does the AC50 read?
Answer: Its AC50 is 0.398 µM (active).

Question: How did the AC50 turn out when Cc1cccc(CNc2cc(-c3cccc(NS(C)(=O)=O)c3)ncn2)c1 was run?
Answer: The AC50 was 10 µM (active).

Question: For CCOC(=O)CSC1=C(C#N)C(c2sccc2C)C(C(C)=O)=C(C)N1 (stereo unspecified), which AC50 is on record?
Answer: Its AC50 is 1.58 µM (active).

Question: For CO[C@H]1COC(=O)CCC[C@@H](C)[C@H](OC)COC(=O)[C@@H](C)NC(=O)C/C=C\[C@@H]1C, which activity, negative = inhibition is on record?
Answer: The activity, negative = inhibition was 3.63% [at 11.4 µM].

Question: How did the AC50 turn out when Cc1cccc(CNc2ccnc(-c3ccccc3C(F)(F)F)n2)c1 was run?
Answer: Its AC50 is 6.31 µM (active).

Question: Which AC50 does the source give for O=C(Oc1ccccc1)N1CCC2(CCCN(c3ccccn3)C2)CC1 here?
Answer: The AC50 was 20 µM (active).

Question: Cc1cc(C(C)(C)C)c(OCCCN2CCOCC2)c(C(C)(C)C)c1 was tested. Which activity, negative = inhibition did it give?
Answer: The activity, negative = inhibition was -17.7% [at 2.29 µM].

Question: Which AC50 does the source give for CC1CCCC(C)N1C(=O)C1CC(c2ccc(F)cc2)=NO1 (stereo unspecified) here?
Answer: The AC50 was “inactive”.

Question: How did the AC50 turn out when COCCNC(=O)c1sc2nc(-c3ccccc3)cn2c1C was run?
Answer: The AC50 was 2 µM (active).

Question: With CN(C)c1ccc(-c2cc(N(C)Cc3ccco3)ncn2)cc1 as the molecule, how does the AC50 read?
Answer: The AC50 was 0.316 µM (active).

Question: CC(=O)OC[C@@H]1O[C@@H](O/N=C2/C[C@@H](O)[C@@H](O)[C@@H]3[C@@H]4C(=O)N(C5CCCCC5)C(=O)[C@H]4CC[C@@H]23)[C@H](OC(C)=O)[C@H](OC(C)=O)[C@@H]1OC(C)=O was tested. Which activity, negative = inhibition did it give?
Answer: The activity, negative = inhibition was 0.189% [at 11.4 µM].

Question: Which AC50 does the source give for Cc1noc(C)c1-c1ccc2ncnc(N3CCN(C)CC3)c2c1 here?
Answer: The AC50 was 12.6 µM (active).

Question: O=C(O)C1C2C=CC3(CN(Cc4ccccn4)C(=O)C13)O2 (stereo unspecified) was tested. Which AC50 did it give?
Answer: Its AC50 is “inactive”.

Question: Which AC50 does the source give for CC1=NN(c2ccccc2)C(=O)[C@@H]1N=Nc1ccc(S(N)(=O)=O)cc1 here?
Answer: The AC50 was 1.26 µM (active).

Question: For O=C(c1coc2ccccc2c1=O)N1CCN(c2cccc(C(F)(F)F)c2)CC1, which AC50 is on record?
Answer: Its AC50 is 31.6 µM (active).

Question: COc1ccc(-c2noc(N(C)CC(=O)Nc3cccc(C(F)(F)F)c3)n2)cc1 was tested. Which AC50 did it give?
Answer: The AC50 was 5.01 µM (active).

Question: For C[C@H](c1ccccc1)N1C(=O)[C@H]2[C@@H]3[C@H](O)[C@H](O)CC(=O)[C@H]3CC[C@H]2C1=O, which activity, negative = inhibition is on record?
Answer: The activity, negative = inhibition was -6.45% [at 11.4 µM].

Question: Which AC50 does the source give for O=C(/C=C/c1cc2c(cc1Br)OCO2)NCc1ccc(Cl)cc1 here?
Answer: The AC50 was 1.58 µM (active).

Question: For CC(C)(C)Nc1nc(N2CCCC2)nc(N2CCCC2)n1, which AC50 is on record?
Answer: The AC50 was 0.631 µM (active).
